# Screen size: about 3,400 compounds; about 840 (25%) were called active. Not shown: some 11% with an inconclusive outcome. Not all results are given here. Potency and affinity values are given separately. A number with no mark means an inactive call.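 How the source made its calls: active means fitted half-maximal concentration of signal decrease at or below twice the sample's top tested concentration; inconclusive means flat curve between -70 and -30 percent, or poor fit; inactive means flat within 30 percent, signal rise, or potency above limit.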
# Assay: T. gondii growth inhibition with IFN-gamma, dose response, cell-based, ME49Luc, HeLa, luciferase, 72 h (AID 1259418)
# Conditions: T. gondii ME49Luc in IFN-y HeLa, hits give low values, -100% = high-dose IFN-γ control wells; at 19.5 µM unless noted
row,SMILES,max activity
1,COc1ccc(-c2noc(C3CCCN3C(=O)c3sc(C)nc3C)n2)cc1 (configuration not stated),11.1% [at 0.35 µM]
2,COc1ccc(CNC(=O)CCC2N=C3c4ccccc4N=C(SCc4cc(=O)n5ccccc5n4)N3C2=O)cc1 (configuration not stated),14.6% [at 1.35 µM]
3,Cc1csc(-c2csc(S(=O)(=O)N3CCC(Cc4ccccc4)CC3)c2)n1,-14% [at 0.35 µM]
4,O=C(CCC1Nc2c3ccccc3nc(=S)n2C1=O)NCc1ccc(F)cc1 (configuration not stated),21.3%
5,Cc1cccc(-c2nc(CSc3nc4c(c(=O)[nH]3)CN(Cc3ccc(F)cc3)CC4)c(C)o2)c1,16.6% [at 0.16 µM]
6,CSc1ccc(-c2noc(-c3nnn(Cc4nc(-c5ccccc5)oc4C)c3C)n2)cc1,13.9%
7,COc1ccc(S(=O)(=O)Nc2ccc(-c3nc(-c4ccc(C)c(C)c4)co3)cc2)cc1,54.5% [at 10 µM]
8,CCn1nnc2c(NCCn3ccc4ccccc43)ncnc21,-27.3%
9,Cc1nc(-c2cc(S(=O)(=O)N3CCC(C)CC3)c(C)s2)sc1C,-8.09% [at 0.68 µM]
10,Cc1nc(-c2cc(S(=O)(=O)NCCN3CCC(C)CC3)c(C)s2)sc1C,16.1% [at 0.35 µM]
11,COc1ccc(NC(=O)Nc2ccc(-c3nc(-c4ccc(C)cc4)co3)cc2)cc1OC,-10.2% [at 1.35 µM]
12,COc1ccc(CC(=O)N2CCC3(CC2)Nc2cc(F)ccc2-n2cccc23)cc1,9.99% [at 0.16 µM]
13,Cc1ccc(-c2coc(-c3ccc(NS(=O)(=O)c4ccc(Br)cc4)cc3)n2)cc1C,22% [at 0.68 µM]
14,CN1C(=O)c2cc(NC(=O)Cc3cccs3)ccc2OC[C@@H]2O[C@H](CC(=O)N[C@@H]3CCN(Cc4ccccc4)C3)CC[C@@H]21,12.6% [at 0.6 µM]
15,CN1C(=O)c2cc(NC(=O)Cc3cccs3)ccc2OC[C@@H]2O[C@H](CC(=O)N[C@H]3CCN(Cc4ccccc4)C3)CC[C@@H]21,21.7%
16,Cc1ccc(-c2coc(-c3ccc(NC(=O)Nc4ccccc4)cc3)n2)c(C)c1,15.7% [at 0.16 µM]
17,Cc1ccc(N2CCN(C(=O)c3ccc(-c4csc(C5CC5)n4)cc3)CC2)c(C)c1,4.42%
18,COc1cc(NC(=O)Nc2ccc(-c3nc(-c4ccccc4)co3)cc2)cc(OC)c1,11.5% [at 0.16 µM]
19,Cc1ccc(-c2nc3c(s2)CN(C(=O)Nc2cccc(C)c2)CC3)cc1,26.8% [at 10 µM]
20,Cc1ccc(-c2nc3c(s2)CN(C(=O)Nc2ccccc2C)CC3)cc1,18.7%
21,COc1cccc(-c2nc3c(s2)CN(C(=O)Nc2ccc(OC)c(OC)c2)CC3)c1,7.26%
22,COc1ccc(-c2nc3c(s2)CN(C(=O)Nc2ccc(C)cc2C)CC3)cc1,24.8%
23,COc1cccc(-c2nc3c(s2)CN(C(=O)Nc2ccc(C)c(C)c2)CC3)c1,12.6% [at 2.6 µM]
24,COc1ccc(-c2nc3c(s2)CN(C(=O)Nc2cc(C)cc(C)c2)CC3)cc1,17.7%

row,SMILES,max activity
1,Cc1nc(CCNC(=O)C2CCN(S(=O)(=O)c3ccc(F)c(F)c3)CC2)cs1,10.4% [at 5 µM]
2,Cc1ccc2c(c1C)-n1cccc1C1(CCN(C(=O)c3cccc(F)c3)CC1)N2,-11.1% [at 0.35 µM]
3,O=C(NCCN1CCCC1)C1CCN(Cc2cc3ccccc3n2Cc2ccccc2Cl)CC1,6.81%
4,O=C(NCc1cccnc1)C1CCN(Cc2cc3ccccc3n2Cc2ccccc2Cl)CC1,-4.69% [at 1.35 µM]
5,Cc1ccccc1Cn1c(CN2CCC(C(=O)NCCC(C)N3CCCC3)CC2)cc2ccccc21 (configuration not stated),15.2% [at 0.16 µM]
6,O=C(Nc1ccc(-c2nc(-c3ccccc3)co2)cc1)Nc1ccccc1F,103%
7,COc1ccc(Cl)cc1NC(=O)N1CCc2nc(-c3ccccc3)sc2C1,-14.8% [at 0.35 µM]
8,CN(Cc1ccccn1)C(=O)C1=NOC2(CCN(S(=O)(=O)c3cccc(F)c3)C2)C1 (configuration not stated),23.5% [at 10 µM]
9,Cc1ccc(-c2coc(-c3ccc(NC(=O)Nc4ccc(F)c(Cl)c4)cc3)n2)cc1,49.3%
10,CCc1c(C)sc2c1CCN(Cc1nc(-c3ccc(C(C)C)cc3)oc1C)C2c1ccccc1 (configuration not stated),9.71%
11,Cc1ccccc1C(=O)Nc1cnc(N2CCC(C(N)=O)(N3CCCCC3)CC2)c(C(=O)O)c1,-6.96% [at 1.35 µM]
12,CCc1ccc(S(=O)(=O)N2CCC3(CC2)NCCN=C3NCc2ccc(Cl)cc2)cc1,17.4% [at 10 µM]
13,CCc1ccc(S(=O)(=O)N2CCC3(CC2)NCCN=C3NCc2cc(F)cc(F)c2)cc1,16.8%
14,CC(C)Cc1ccc(S(=O)(=O)N2CCC3(CC2)NCCN=C3NCc2cccc(F)c2)cc1,16.8% [at 10 µM]
15,Cc1cnn(C(C)C(=O)N2CCc3[nH]nc(-c4ccc(F)c(F)c4)c3C2)c1 (configuration not stated),11.2%
16,Cc1ccc(-c2coc(-c3ccc(NC(=O)Nc4ccccc4Cl)cc3)n2)cc1,13.9% [at 0.16 µM]
17,COC(=O)C1CCN(S(=O)(=O)c2cc3c4c(c2)CCC(=O)N4CCC3)CC1,9.1% [at 1.35 µM]
18,CCOc1ccc(-c2nc3c(s2)CN(S(=O)(=O)c2cc(C)cc(C)c2)CC3)cc1,-12.1% [at 2.6 µM]
19,COc1ccc(-c2nc(NCc3cccc(Cl)c3)c3ccccc3n2)cc1,-12% [at 0.35 µM]
20,CCc1c(C)sc2c1CCN(Cc1nc(-c3ccc(Cl)cc3)oc1C)C2c1ccccc1 (configuration not stated),38.9% [at 10 µM]
21,CCc1ccccc1NC(=O)N1CCc2nc(-c3ccc(C)cc3)sc2C1,-16.8%
22,Clc1ccc(-c2nc(N3CCN(Cc4ccc5c(c4)OCO5)CC3)c3ccccc3n2)cc1,21.6% [at 2.6 µM]
23,O=C(Nc1ccc(Cl)cc1)Nc1ccc(-c2nc(-c3ccccc3)co2)cc1,-18.8% [at 2.6 µM]
24,COc1ccc(-c2nc(CN(c3ccc(OC)cc3)S(=O)(=O)c3ccccc3)c(C)o2)cc1,21.2% [at 5 µM]

row,SMILES,max activity
1,Cc1oc(-c2ccc(OC(C)C)cc2)nc1CN(c1ccccc1)S(=O)(=O)c1ccccc1,5.29%
2,COc1ccc(-c2nc(CN(c3ccc(OC)cc3)S(=O)(=O)c3ccc(OC)cc3)c(C)o2)cc1,16.7% [at 5 µM]
3,Cc1oc(-c2ccccc2)nc1CN(c1ccccc1)S(=O)(=O)c1ccccc1,6.75% [at 2.6 µM]
4,COc1ccc(N(Cc2nc(-c3ccc(C)cc3)oc2C)S(=O)(=O)c2ccc(OC)cc2)cc1,6.72% [at 1.35 µM]
5,COc1ccc(-c2nc(CN(c3ccc(OC)cc3)S(=O)(=O)c3ccc(C)cc3)c(C)o2)cc1,-10.7% [at 0.16 µM]
6,COc1ccc(S(=O)(=O)N2CCC[C@@H]2C(=O)NCCc2csc(C)n2)cc1,-6.98% [at 5 µM]
7,CCc1ccccc1NC(=O)COc1nc(C)nc2ccccc12,-12.9% [at 2.6 µM]
8,COCCNC(=O)C1(C)CCC(=O)N1CCc1c[nH]c2ccccc12 (configuration not stated),3.62%
9,O=C(CC1N=C2c3ccccc3N=C(SCc3cccc(F)c3)N2C1=O)NCc1ccc2c(c1)OCO2 (configuration not stated),67.4%
10,Cc1cccc(CN2CCC3(CC2)N=C(c2cccc(F)c2)C(=O)N3)c1,-7.22%
11,Cc1cccc(-c2noc(-c3nnn(Cc4nc(-c5cccc(Cl)c5)oc4C)c3C)n2)c1,60.4%
12,CCN1CC(C(=O)O)CN2CCN(C(=O)c3ccncc3F)CC2C1 (configuration not stated),5.55%
13,COc1ccc(-c2nc(Nc3ccc(C(C)C)cc3)c3ccccc3n2)cc1,12% [at 5 µM]
14,O=C(NCCc1csc(-c2ccccc2)n1)[C@H]1CSCN1C(=O)c1cccc(F)c1,-24.5%
15,O=C(NCCc1csc(-c2ccccc2)n1)[C@H]1CCCN1C(=O)c1ccco1,-10.6% [at 0.16 µM]
16,O=C(Cc1ccccc1)N1CC[C@H]2[C@H](CO)Nc3ccc(C4=CCCCC4)cc3[C@H]21,30.4% [at 10 µM]
17,COc1ccccc1-c1ccc2c(c1)[C@H]1[C@H](CCN1Cc1ccccc1F)[C@@H](CO)N2,11.2% [at 1.2 µM]
18,CN(C)C(=O)c1cccc(-c2ccc3c(c2)[C@H]2[C@H](CCN2C(=O)Cc2ccccc2)[C@@H](CO)N3)c1,24.7% [at 5 µM]
19,Cc1ccc(S(=O)(=O)N2CC[C@@H]3[C@H]2c2cc(-c4cccc(C(=O)N(C)C)c4)ccc2N[C@@H]3CO)cc1,21.6% [at 10 µM]
20,CCOc1ccc(C(=O)N2CCC3(CC2)Nc2cc(F)ccc2-n2cccc23)cc1,-6.53% [at 5 µM]
21,Cc1cccc(OCC(=O)N2CCC3(CC2)Nc2ccc(C)c(C)c2-n2cccc23)c1,8.26% [at 0.16 µM]
22,O=C(COc1ccc(Cl)cc1)N1CCC2(CC1)Nc1cc(F)ccc1-n1cccc12,9.43% [at 0.16 µM]
23,O=C(COc1ccccc1)N1CCC2(CC1)Nc1ccc(Cl)cc1-n1cccc12,8.01% [at 0.35 µM]
24,O=C(COc1ccc(Cl)cc1)N1CCC2(CC1)Nc1ccc(Cl)cc1-n1cccc12,3.74% [at 0.68 µM]

# From PubChem BioAssay AID1259418 (Broad Institute, 2018)
